Screening data from PubChem.
An excerpt weighted towards active compounds, which were near 19% of everything screened.
DT40 TDP1 no CPT – qHTS for Inhibitors of human tyrosyl-DNA phosphodiesterase 1 (TDP1): qHTS in cells in absence of CPT; DT40 Tdp1-/- hTDP1 cells, no CPT, ATP luminescence, 48 h; Potency, µM (top dose mostly 46.2 µM), usual class: inhibitors; hit rate 15% among 420,000; AID 686978, 2013; further: nearly all actives have a fitted effect of over 55% in size
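Luminescent ATP content (CellTiter-Glo) served as the growth readout. Knockout chicken DT40 cells expressing human TDP1 were exposed to compounds without camptothecin for a minimum 48 hr at 37 °C.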
HT1080-NT tox – kills 2HG-producing HT-1080-NT fibrosarcoma cells; HT-1080-NT fibrosarcoma viability, CellTiter-Glo ATP luminescence, 48 h; Potency, µM (titrated, usually from 46.1 µM), hits mostly cytotoxic; hit rate 1.6% among 360,000; AID 686970;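 further: NT is the 2HG producing partner of a matched IDH1 knockdown line; nearly all actives have a fitted effect of over 55% in size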
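Fibrosarcoma NT cells, 750 per well in 5% FBS RPMI, were exposed to compound for 48 hours. Viability: CellTiter-Glo luminescence.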
ELG1 repair inh – blocks ELG1-dependent DNA repair in HEK293T cells | HEK293T ELG1-luciferase reporter, luminescence, 16 h; DNA damage induced by 5-fluorouridine | Potency, µM (titrated, usually from 46.1 µM), actives largely listed as inhibitors | hit rate 2.3% among 330,000 | AID 504467; further: nearly all actives have a fitted effect of over 55% in size
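Step one: seed 2,000 cells per well. Step two: pin-transfer compound or DMSO alongside 5-fluorouridine. Step three: incubate 16 hr, 37 °C, 5% CO2. Step four: add ONE-Glo, wait 30 min, read luminescence.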
IL1B secr inh – inhibitors of inflammasome signaling (IL-1 beta secretion); THP-1 LPS/ATP IL-1B secretion, AlphaLISA, 16 h; hits give low values; activity change, % at 57.5 µM; hit rate 4.7% among 360,000; in the data active means activity change below about -50%; inconclusive means mostly about -30% to -49%
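Secreted IL-1B measured by AlphaLISA bead assay after 16 h compound exposure of THP-1 cells; compounds (final up to 57.5 uM) added 1 h before LPS (250 ng/mL) and ATP (1.25 mM) stimulation; lower signal means less secretion.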
DT40 TDP1 CPT – DT40-hTDP1 cell growth loss with CPT; chicken DT40 Tdp1-/-;hTDP1 cells + 20 nM CPT, ATP luminescence, 48 h; Potency, µM (series often up to 46.2 µM), actives largely listed as inhibitors; hit rate 12% among 420,000; further: nearly all actives have a fitted effect of over 55% in size
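Chicken DT40 Tdp1-/- cells stably complemented with human TDP1 were seeded at 400 cells/well in medium containing 20 nM camptothecin, exposed to pin-transferred compounds, and grown at 37 °C for at least 48 hr. Viability was read as ATP luminescence.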
HT1080 IDH1KD tx – kills HT-1080 cells with IDH1 knockdown; HT-1080 IDH1 knockdown viability, ATP luminescence, 48 h; Potency, µM (series often up to 46.1 µM), usual class: cytotoxic; hit rate 2% among 360,000; AID 686971
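Luminescent ATP read-out (CellTiter-Glo, 10 min at room temperature) after 48 h compound exposure at 37 °C gave viability of IDH1-knockdown HT-1080 cells. Activity was normalised to DMSO and cell-free wells, then fitted as concentration-response curves.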
Numbers stand for hits; – = inactive; ? = inconclusive; · = not tested or not shown; ! = not active in a repeat; [ ] = dose if it differs, or a comment. Unless noted, the call rests on the fitted dose curve; in most records, active means well fitted curve in the direction sought with a large enough effect; inconclusive means small, poorly fitted or top-dose-only effect, or another doubt; inactive means no such curve, though single readings can be large; an effect the other way counts as inactive or inconclusive.

SMILES	DT40 TDP1 no CPT	HT1080-NT tox	ELG1 repair inh	IL1B secr inh	DT40 TDP1 CPT	HT1080 IDH1KD tx
O=S(=O)(c1ccccc1)N1CCC[C@@]2(CCN(c3ccncc3)C2)C1	18.4µM	·	·	·	?	·
Cc1ccc(OCCN2C(=O)c3ccccc3C2=O)cc1	–	–	?	–	–	–
CS(=O)(=O)N(CC(=O)N1CCOCC1)c1ccccc1Br	–	–	–	–	–	–
O=S(=O)(NCCc1nc2ccccc2[nH]1)c1ccccc1	–	–	·	–	–	–
CN1C(=O)NC(c2cccc([N+](=O)[O-])c2)C2=C1CCCC2=O (stereo unspecified)	–	–	–	–	–	–
COc1ccc(Nc2nc(N3CCCCC3)nc3ccccc23)c(OC)c1	?	?	23µM	-62	?	?
COc1ccc(NC(=O)c2ccc(CN3CCc4ccccc4C3)cc2)c(OC)c1	?	–	–	–	23µM	–
CCOc1ccccc1C(=O)N/N=C/c1cccc2cccnc12	?	–	?	–	?	?
CCCSc1nc2c(c(=O)[nH]c(=O)n2C)n1C	–	–	–	–	–	–
CCOC(=O)c1ccc(N2C(=O)c3n[nH]c(C)c3C2c2ccc(C(C)(C)C)cc2)cc1 (stereo unspecified)	?	·	·	·	–	·
COc1ccc(N2CCN(C(=S)NC(C)c3ccccc3)CC2)cc1 (stereo unspecified)	15µM	–	?	–	?	–
Cc1ccc(S(=O)(=O)NC23CC4CC(CC(C4)C2)C3)cc1	21µM	–	–	–	?	–
COCc1ccc(CN2CCOc3c(O)cc(-c4cc(C)c5ccc(F)cc5n4)cc3C2)o1	?	·	·	·	–[9.04 µM]	·
CCOC(=O)c1cnc2c(C)cc(C)cc2c1NCCN1CCOCC1	16.4µM	·	·	·	18.4µM	·
O=C(NC1CC(=O)N(c2ccc(F)cc2)C1)c1ccco1 (stereo unspecified)	–	·	·	·	–	·
CCOC(=O)c1sc(N(Cc2ccccc2)C(=O)CCl)nc1C	20.6µM	?	?	-100.6	?	18.4µM
CC(C)CN1C(=O)C(=O)N(CC(=O)c2ccc3c(c2)CCCC3)C1=O	–	–	?	–	–	–
CCOc1ccccc1OCCCC(=O)Nc1sccc1C(N)=O	16µM	–	–	–	?	–
O=C(CSc1nnc(SCc2ccccc2)s1)N/N=C/c1c[nH]c2ccccc12	–	–	?	–	–	–
COc1ccc(C2=NS(=O)(=O)N(C)C(C(=O)Nc3cc(C)ccc3O)=C2)cc1OC	5.2µM	–	?	–	7.3µM	–
CCOC(=O)CCC(NC(=O)c1cncc(O)c1)C(=O)OCC (stereo unspecified)	–	–	–	–	–	–
CSc1nc2ccc(NC(=O)c3ccccn3)cc2s1	?	15µM	?	–	–	12µM
O=C(Cc1ccc(Cl)cc1)Nc1ccccc1N1CCOCC1	16µM	–	–	–	?	–
CCOC(=O)N1CCN(C(=O)c2[nH]c(C(F)(F)F)nc2-c2ccccc2)CC1	16µM	?	·	–	16µM	?
C=C(C)C1CC=C(C)CC1 (stereo unspecified)	–	·	·	·	–	·
SMILES	DT40 TDP1 no CPT	HT1080-NT tox	ELG1 repair inh	IL1B secr inh	DT40 TDP1 CPT	HT1080 IDH1KD tx
O=C(Cn1ncc2c3ccccc3n(Cc3ccccc3)c2c1=O)NCCCN1CCCCC1	?	·	·	·	–	·
CC(O)CNc1nc2ccccc2n1CC(=O)NC12CC3CC(CC(C3)C1)C2 (stereo unspecified)	?	–	–	–	–	?
O=C(CSc1nnc(SCc2ccccc2)s1)N/N=C/c1ccc(Cl)cc1Cl	?	–	?	–	–	–
O=C1CCCN1c1ccc(S(=O)(=O)NCCOc2ccccc2)cc1	11.2µM	–	?	–	?	–
COc1ccc(NC(=O)c2ccc3c(=O)n4c(nc3c2)CCCCC4)cc1	?	–	?	–	?	–
CC1(C(=O)Nc2ccccc2F)CCN1C(=O)Cc1ccc(-c2ccccc2)cc1 (stereo unspecified)	15µM	?	·	–	?	?
CS(=O)(=O)c1ccc(NC(=O)COc2ccccc2C(=O)Nc2ccccc2)cc1	?	·	·	·	20µM	·
CCc1cc(=O)oc2cc3occ(-c4ccc(OC)c(F)c4)c3cc12	2.06µM	5.17µM	–	–	4.61µM	5.17µM
Cn1c(=O)c2c(nc(N3CCc4ccccc4C3)n2Cc2ccccc2F)n(C)c1=O	16µM	–	?	–	13µM	–
O=C(NCCCc1nc2ccccc2n1Cc1cccc(Cl)c1)c1ccco1	23µM	·	·	·	16µM	·
Cc1nc2cc(-c3ccccc3)sc2c(=O)n1N	?	3.7µM	?	–	16µM	3.7µM
COc1ccc(OC2CCN(S(=O)(=O)c3ccc(C(C)=O)cc3)CC2)cc1	–	–	21µM	–	?	–
Cc1ccc2nc(/C(C#N)=C\c3ccc(N4CCCCC4)c([N+](=O)[O-])c3)[nH]c2c1	10µM	?	·	?	21µM	?
COc1ccc(CNC(=S)Nc2ccc3nc(N4CCN(C)CC4)cc(C)c3c2)cc1	?	16µM	–	-101	?	?
CCOC(=O)C1=C(C)N(C[C@@H]2CC[C@@H](Cc3ccc4cc(OC)ccc4c3)O2)C(=O)NC1c1ccccc1 (stereo partly specified)	?	–	?	–	20.6µM	–
Cc1ccccc1N=C(N)Nc1ccccc1C	?	–	–	–	26.6µM!	–
Cc1ccccc1NC(=O)Nc1ccccc1Br	?	–	–	–	10µM	–
Cc1ccnc(NC(=O)c2ccc([N+](=O)[O-])o2)c1	?	?	–	·	21µM	–
Nc1ncnc2c1ncn2[C@@H]1O[C@H](CNC(=O)[C@@H]2CCC(=O)N2)[C@@H](O)[C@H]1O	–	–	–	–	–	–
CC(C)(C)c1ccc(C(=O)N2CCC(=O)N(C(COCc3ccccc3)Cc3ccccc3)CC2)cc1 (stereo unspecified)	21µM	?	?	–	15µM	–
CCCCOc1ccc(/C=C/C(=O)OCC(=O)NC(=O)NCC(C)C)cc1OCC	?	–	–	–	?	–
Cc1cc(Cl)ccc1NC(=O)CCS(=O)(=O)c1cc2c(cc1C)NC(=O)CO2	–	·	·	·	–	·
